Laboratory results published in the supplement of paper PMC8253809.

Experiments:
Assay in all cases: growth inhibition (% activity, log2 RLU normalised to DMSO / staurosporine); higher = more growth inhibition
Settings in all cases: 33 µM
DIPGX29 = tested on: DIPGX29 (H3.3 K27M diffuse intrinsic pontine glioma line)
Procedure, shortened: (§1)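 Approved drugs were tested in triplicate at a single final concentration of about 33 μM for 7 days at 37 °C, 5% CO2, on pHGG cell lines and H9-derived neural stem cells. Readout was CellTiter-Glo luminescence, log2-transformed and scaled per plate to % activity between solvent and positive control wells. The median over replicates gives the growth-inhibition value.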

DIPGX37 = tested on: DIPGX37 (H3.3 K27M diffuse intrinsic pontine glioma line)
Procedure, shortened: as §1

DIPGX7 = tested on: DIPGX7 (H3.3 K27M diffuse intrinsic pontine glioma line)
Procedure, shortened: as §1

DIPGX9 = tested on: DIPGX9 (diffuse intrinsic pontine glioma line)
Procedure, shortened: as §1

HGGX39 = tested on: HGGX39 (paediatric high-grade glioma line)
Procedure, shortened: as §1

HGGX6 = tested on: HGGX6 (H3.3 G34R paediatric high-grade glioma line)
Procedure, shortened: as §1

HNSC = tested on: HNSC
Procedure, shortened: as §1

SUDIPGIV = tested on: SUDIPGIV (diffuse intrinsic pontine glioma line)
Procedure, shortened: as §1

SUDIPGVI = tested on: SUDIPGVI (diffuse intrinsic pontine glioma line)
Procedure, shortened: as §1

SUDIPGXIII = tested on: SUDIPGXIII (diffuse intrinsic pontine glioma line)
Procedure, shortened: as §1

| SMILES | growth inhibition (DIPGX29) | growth inhibition (DIPGX37) | growth inhibition (DIPGX7) | growth inhibition (DIPGX9) | growth inhibition (HGGX39) | growth inhibition (HGGX6) | growth inhibition (HNSC) | growth inhibition (SUDIPGIV) | growth inhibition (SUDIPGVI) | growth inhibition (SUDIPGXIII) |
| --- | --- | --- | --- | --- | --- | --- | --- | --- | --- | --- |
| CC(C(=O)O)c1cccc(C(=O)c2ccccc2)c1 (stereo not given) | -0.509% | -1.31% | -0.656% | -0.0225% | 1.05% | 0.639% | 0.455% | -5.26% | 1.35% | -0.582% |
| CCCCCCCCCC(=O)N[C@@H](Cc1c[nH]c2ccccc12)C(=O)N[C@@H](CC(N)=O)C(=O)N[C@@H](CC(=O)O)C(=O)N[C@@H]1C(=O)NCC(=O)N[C@@H](CCCN)C(=O)N[C@@H](CC(=O)O)C(=O)N[C@H](C)C(=O)N[C@@H](CC(=O)O)C(=O)NCC(=O)N[C@H](CO)C(=O)N[C@@H]([C@H](C)CC(=O)O)C(=O)N[C@@H](CC(=O)c2ccccc2N)C(=O)O[C@@H]1C | -2.71% | -1.3% | -0.801% | -2.61% | -1.25% | -2.93% | -6.45% | -2.57% | -3.09% | -1.13% |
| CC12CC3CC(C)(C1)CC(N)(C3)C2 | 0.0357% | -0.52% | 0.741% | 1.54% | 1.57% | 1.17% | -0.299% | 0.153% | 0.617% | 1.06% |
| C[C@@H](O[C@H]1OCCN(Cc2nn(P(=O)(O)O)c(=O)[nH]2)[C@H]1c1ccc(F)cc1)c1cc(C(F)(F)F)cc(C(F)(F)F)c1 | 6.53% | 2.67% | 3.46% | 4.01% | 11.6% | 5.75% | 4.2% | 16.2% | 3.61% | 11.4% |
| CNCC[C@H](Oc1cccc2ccccc12)c1cccs1 | 3.5% | 4.35% | 4.07% | 2.42% | 5.92% | 4.8% | 16.9% | 2.42% | 4.44% | -1.12% |
| CCOC(=O)C1=C(C)NC(C)=C(C(=O)OCC)C1c1ccccc1/C=C/C(=O)OC(C)(C)C | 5.9% | -3.39% | 7.49% | 4.68% | 24.1% | 2.24% | 46.6% | 12.7% | 1.91% | 7.34% |
| CCCCC1C(=O)N(c2ccccc2)N(c2ccccc2)C1=O | -0.206% | -1.51% | -0.44% | -1.82% | -1.47% | -2.46% | 0.0851% | -3.3% | -4.73% | -0.592% |
| CSc1ccc2c(c1)N(CCC1CCCCN1C)c1ccccc1S2 (stereo not given) | 1.58% | 0.408% | -0.0552% | -0.344% | 2.69% | -0.282% | 7.39% | 0.193% | -0.552% | 0.0949% |
| NC(=O)NO | -5.64% | -0.579% | -2.73% | -1.74% | -1.77% | -4.15% | 2.98% | -2.11% | -4.44% | 1.21% |
| CCC[C@H](NC(=O)[C@@H]1[C@H]2CCC[C@H]2CN1C(=O)[C@@H](NC(=O)[C@@H](NC(=O)c1cnccn1)C1CCCCC1)C(C)(C)C)C(=O)C(=O)NC1CC1 | 0.654% | 1.66% | 1.2% | 1.41% | 1.74% | 2.24% | 3.02% | 0.139% | 1.78% | -0.0315% |
| Cc1nc(Nc2ncc(C(=O)Nc3c(C)cccc3Cl)s2)cc(N2CCN(CCO)CC2)n1 | 8.3% | -3.6% | 2.53% | 12.4% | 15.6% | 10.8% | 20% | -0.76% | 2.41% | 2.8% |
| CCCOc1ccc(C(=O)OCCN(CC)CC)cc1N | -3.81% | -2.51% | 0.125% | -2.19% | 6.15% | 3.2% | 4.12% | -0.212% | -1.94% | 0.093% |
| C[C@]12CCC(=O)C=C1CC[C@@H]1[C@@H]2[C@@H](O)C[C@@]2(C)[C@H]1CC[C@]2(O)C(=O)CO | 1.76% | 3.35% | 0.297% | 4.32% | 3.81% | 2.56% | -1.17% | -0.15% | 3.46% | 0.475% |
| CCCCCCCCCCCCCCCCO | -0.933% | 2.94% | 1.65% | 1.02% | 2.94% | -1.64% | 11.6% | 2.42% | 0.249% | 1.46% |
| O=C(O)CCNC(=O)c1ccccc1 | 0.362% | 2.48% | 0.618% | 0.575% | 0.895% | 0.906% | -1.4% | 0.839% | 1.57% | 1.01% |
| CCOC(=O)N1CCC(=C2c3ccc(Cl)cc3CCc3cccnc32)CC1 | 2.36% | 3.66% | 1.58% | 1.03% | 1.57% | 1.37% | 5.38% | 3.97% | 1.47% | 0.514% |
| COC(=O)/C=C/C(=O)OC | -1.63% | 0.743% | -0.432% | -0.334% | 0.42% | -3.26% | 6.49% | -2.1% | -1% | 1.57% |
| NC(=O)c1ncn([C@@H]2O[C@H](CO)[C@@H](O)[C@H]2O)n1 | -0.559% | 0.551% | 0.987% | 0.303% | 1.53% | 0.756% | -0.0938% | -0.992% | 2.19% | 0.78% |
